The structures appear in SMILES notation. Active and inactive are the calls of the source. Where a call stands in place of a potency, no number is given. Calls come from the whole dose curve; as a rule, active = well fitted activation curve with a large enough effect; inconclusive = small, poorly fitted or top-dose-only effect; inactive = no such curve, though single readings can be large or run the other way.

For 40 compounds, Potency results are on record in PubChem BioAssay (NCATS).
Potency is the fitted concentration of half-maximal effect.

Cytochrome P450 3A4 (Homo sapiens), sequence (P08684 whole entry, looked up): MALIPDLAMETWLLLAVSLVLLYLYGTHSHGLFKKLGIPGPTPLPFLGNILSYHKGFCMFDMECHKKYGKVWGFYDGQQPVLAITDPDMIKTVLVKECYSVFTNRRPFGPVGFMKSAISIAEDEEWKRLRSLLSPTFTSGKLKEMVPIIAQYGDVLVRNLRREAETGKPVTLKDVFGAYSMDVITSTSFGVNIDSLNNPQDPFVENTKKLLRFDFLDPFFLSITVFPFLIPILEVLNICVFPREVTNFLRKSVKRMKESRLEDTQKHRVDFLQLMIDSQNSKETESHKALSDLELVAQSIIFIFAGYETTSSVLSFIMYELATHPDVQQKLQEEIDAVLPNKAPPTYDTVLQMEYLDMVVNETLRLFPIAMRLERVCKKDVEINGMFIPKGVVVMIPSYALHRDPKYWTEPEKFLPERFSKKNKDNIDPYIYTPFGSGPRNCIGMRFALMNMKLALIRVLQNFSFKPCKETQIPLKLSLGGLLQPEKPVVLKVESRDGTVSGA

The experiment addresses Cytochrome P450 3A4 (Homo sapiens) (UniProt P08684). The experiment in a line: qHTS Assay for Activators of Cytochrome P450 3A4 (AID 885). Note: nearly all actives have a fitted effect of over 65% in size. The settings on record: recombinant CYP3A4, Luciferin-PPXE luminescence, 60 min; series mostly up to 57.1 µM. As to the method:
NIH Molecular Libraries Screening Centers Network [MLSCN]
NIH Chemical Genomics Center [NCGC]
The P450 gene superfamily is involved in the metabolism and clearance of xenobiotics. This assay used human CYP3A4 to measure the dealkylation of luciferin-6' phenylpiperazinylyl (Luciferin-PPXE; […]) to luciferin. The luciferin is then measured by luminescence after the addition of a luciferase detection reagent. Luciferin-PPXE concentration in the assay was equal to its KM for CYP3A4. Inhibitors and some substrates limit the production of luciferin, and decrease measured luminescence; activators increase the production of luciferin and luminescence.
NCGC Assay Protocol Summary:
Two uL of enzyme and substrate mix (final concentrations: 20nM CYP3A4, 25uM Luciferin-PPXE, 200mM KPO4) were dispensed into a white, solid bottom 1536-well microtiter plate. 23nL of compound was transferred by a pin tool. The plate was incubated at RT for 10 min. Two uL of an NADPH regeneration solution (Promega supplied reagent) was dispensed and the reaction was allowed to continue for 60 min at RT. Then the reaction was stopped by reconstituted luciferin detection buffer. After another 20 min of incubation the plate was read on the ViewLux (Perkin Elmer) at 60 sec exposure and 2x2 binning. This protocol was carried out with Promega-Glo reagents and further information can be found at http://www.promega.com/tbs/tb325/tb325.pdf. Data were normalized to the to AC100 inhibition (57 uM ketoconazole).
Keywords: P450, CYP2D6, Luciferase, MLSMR, MLSCN, NIH Roadmap, qHTS, NCGC
As to `CS(=O)(=O)Nc1cccc(-c2ccc3ncnc(Nc4ccccc4)c3c2)c1`, the Potency result was “inactive”.
For `COc1ccccc1CN1CC[C@@]2(CCCN(S(C)(=O)=O)C2)C1` the value was “inactive”; for `CCCn1c(-c2ccc(F)cc2)nc2c(N3CCC(N(C)C)C3)nc(C)nc21` (stereo not given), “inactive”; for `CN(C)c1ccc(-c2ccc3ncnc(N(C)C)c3c2)cc1`, “inactive”.
For `CN(C)c1ncc2ncc(=O)n(Cc3ccc(F)cc3)c2n1` the value was “inactive”.
For the compound `CCCCNc1nc(C)nc2c1nc(-c1ccccc1)n2C1CCN(Cc2ccccc2)C1` (stereo not given), the Potency result was “inactive”.
Regarding `COCCN(CCOC)c1nc(C)nc2c1nc(-c1ccccc1)n2CCCN1CCCCC1C` (stereo not given), the Potency entry is “inactive”.
For `N#CCCn1c(=O)c(CCc2ccccc2)nc2cnc(OCc3ccccc3)nc21` the value was “inactive”.
As for `COc1ccccc1-c1nccc(NCc2cnc(C)cn2)n1`, the Potency result was “inactive”.
For `Cc1nc(NC2CCCCC2)c2nc(-c3ccccc3)n(CCN(C)C)c2n1` the value was “inactive”.
As for `COc1ccccc1CNc1cc(-c2c(C)noc2C)ncn1`, the Potency entry is “inactive”.
For `O=C(c1ccco1)N1CCC[C@@]2(CCN(Cc3nccs3)C2)C1` the value was “inactive”.
Consider `CCN(CC)CCn1c(-c2ccccc2)nc2c(NC3CCCCC3)nc(C)nc21`, for which the Potency entry was “inactive”.
For `Cc1nc2cnc(N3CCNCC3)nc2n(Cc2cccs2)c1=O`, the Potency entry is “inactive”.
On to `CCCCNc1nc(C)nc2c1nc(-c1ccccc1)n2CCN1CCCC1`, for which the Potency result was “inactive”.
As to `CCCn1c(C)nc2c(Nc3ccccc3)nc(C)nc21`, the Potency result is “inactive”.
Turning to `O=C(c1csnn1)N1CCC2(CC1)CN(c1ccccn1)C2`, the Potency was 25.1 µM (active).
For `c1cncc(CNc2ncnc3ccc(-c4ccoc4)cc23)c1` the value was “inactive”; for `COc1ccc(NC(=O)N2CC3(CCN(C(=O)c4ccc(OC)cc4)CC3)C2)cc1`, “inactive”.
For `CC(=O)N1CCC2(CCCN(C(c3ccccc3)c3ccccc3)C2)CC1` the value was “inactive”; for `CCCn1c(C)nc2c(NCCN3CCCC3)nc(C)nc21`, 15.8 µM (active); for `CN1CCN(c2ncc3nc(-c4cc(F)cc(F)c4)c(=O)n(Cc4cccs4)c3n2)CC1`, “inactive”.
As for `Cc1noc(C)c1C(=O)N1CCC2(CCCN(c3ccccc3)C2)CC1`, the Potency entry was “inactive”.
As to `COCCn1c(=O)c(-c2ccc(Cl)cc2)nc2cnc(OC)nc21`, the Potency entry was “inactive”.
For the compound `CN1CCN(c2nc(-c3cccc(C#N)c3)nc3ccccc23)CC1`, the Potency entry is “inactive”.
For `O=c1c(-c2ccc(F)c(F)c2)nc2cncnc2n1C1CC1`, the Potency result was “inactive”.
For `Cc1noc(C)c1C(=O)N1CCC2(CCCN(C(=O)Nc3cccc(F)c3)C2)CC1` the value was “inactive”.
On to `Cc1cnc(CNc2ncnc3ccc(-c4ccoc4)cc23)cn1`, for which the Potency entry was “inactive”.
Regarding `COc1ccc(NC(=O)N2CCCC3(CCNCC3)C2)cc1`, the Potency result is “inactive”.
Turning to `c1csc(CNc2ccnc(-c3ccoc3)n2)c1`, the Potency entry was “inactive”.
For `CN(C)Cc1ccccc1-c1nccc(N(C)C)n1` the value was “inactive”; for `Cc1ccccc1-c1cncnc1NCc1ccccc1`, “inactive”; for `Cc1cnc(CNc2ccnc(-c3ccccc3Cl)n2)cn1`, “inactive”.
For `COc1ccccc1-c1cncnc1Nc1ccc(F)cc1`, the Potency entry was “inactive”.
`COCCNc1nc(C)nc2c1nc(-c1ccccc1)n2CCCN1CCCCC1C` (stereo not given): the Potency result is “inactive”.
For the compound `COc1ccc(Oc2ncc3ncc(=O)n(C[C@H]4CCCO4)c3n2)cc1`, the Potency entry is “inactive”.
With `CN(C)C(=O)c1ccc(-c2cncnc2NCCc2cnc[nH]2)cc1`, the Potency entry is “inactive”.
For `CCCn1c(C)nc2c(NC3CCN(Cc4ccccc4)C3)nc(C)nc21` (stereo not given) the value was “inactive”; for `Cc1cccc(CNc2ccnc(-c3ccoc3)n2)c1`, “inactive”; for `CC(C)NC(=O)N1CCCC2(CCN(C(=O)c3ccncc3)CC2)C1`, “inactive”.
